Reference: PubChem BioAssay (EPA / NIEHS)
Values joined by “and” are separate entries in the source; they are usually repeats but may differ in a detail not shown here. Equal values may be shown once. Active and inactive are the calls of the source. How the source made its calls: active means hit-call score of the fitted dose curve at least 0.9, where 1 is the maximum; inactive means score below 0.9.

Read-out: Monocyte Chemoattractant Protein-1 (MCP1), CCL2 (gene 6347)
Assay: BSK_SAg_MCP1: BioMAP Diversity Plus: SAg Assay for Monocyte Chemoattractant Protein-1 (MCP1) Biomarker Activity (AID 2283090)
Settings: primary human HUVEC with PBMC; actives raise or lower the signal
Experimental: BSK_SAg is a cell-based, multiplexed-readout assay that uses umbilical vein endothelium and peripheral blood mononuclear cells, a human vascular primary cell co-culture, with measurements taken at 24 hours after chemical dosing in a 96-well plate.BSK_SAg_MCP1 is an assay component measured in the BSK_SAg assay. It measures MCP-1 antibody related to regulation of gene expression using ELISA technology.Data from the assay component BSK_SAg_MCP1 was analyzed into 1 assay endpoint. This assay endpoint, BSK_SAg_MCP1, was analyzed with bidirectional fitting relative to DMSO as the negative control and baseline of activity. Using a type of binding reporter, gain or loss-of-signal activity can be used to understand changes in the signaling as they relate to the gene CCL2. Furthermore, this assay endpoint can be referred to as a primary readout, because this assay has produced multiple assay endpoints where this one serves a signaling function. To generalize the intended target to other relatable targets, this assay endpoint is annotated to the cytokine intended target family, where the subfamily is chemotactic factor.
The levels of cell surface (or secreted, indicated by the prefix "s") biomarker endpoints were measured by ELISA. Overt cytotoxicity to cells in confluent adherent cultures (all systems other than the BT system) was assessed by measuring total protein levels using sulforhodamine B (SRB) staining in parallel cultures at the time of biomarker measurements, indicated as SRB endpoints. For proliferation assays for adherent cell types, individual cell types are cultured at sub-confluence and relative cell numbers quantified by SRB staining at time points optimized for each system (48 h: 3C and CASM3C systems; 72 h: BT and HDF3CGF systems; 96 h: SAg system). SRB was performed by staining cells with 0.1% SRB after fixation with 10% TCA and reading wells at 560 nm.Viability and proliferation of PBMC (T cells) was quantified by Alamar Blue reduction for the SAg and BT systems. For PBMC viability (referred to as PBMC Cytotoxicity within the assay endpoint names), cells were plated (75,000/well in a 96-well plate) and then chemical samples added for 1 h before addition of activators, SEB and TSST-1 (20 ng/mL final concentration each). Cells were incubated for 90 h. Then, Alamar Blue (20 uL/well) (Invitrogen, Cat DAL1100) was added for 6 h, and the plates were read with a fluorescence microplate reader at 546/580 nm (excitation/emission). For PBMC proliferation, cells were plated and activated as above but incubated for only 16 h prior to addition of Alamar Blue. Plates were read after 6 h.

Row | Structure (SMILES) | AC50 | outcome
1 | CCN(CC)c1ccc(N=Nc2ccccc2)cc1 | 30.2 µM (active) | 
2 | OCC(F)(F)C(F)(F)C(F)(F)C(F)(F)C(F)(F)C(F)(F)C(F)(F)C(F)(F)CO |  | inactive
3 | CN(C(=O)C(F)(F)C(F)(F)C(F)(F)F)[Si](C)(C)C |  | inactive
4 | O=C(Cl)C(F)(F)C(F)(F)C(F)(F)C(F)(F)C(F)(F)C(F)(F)F |  | inactive
5 | CC(C)CCCC(C)CCO (stereo not given) |  | inactive
6 | O=C(O)C(F)(F)C(F)(F)C(F)(F)C(F)(F)C(F)(F)C(F)(F)C(F)F |  | inactive
7 | Cc1ccc(O)c(-n2nc3ccccc3n2)c1 |  | inactive
8 | OCC(O)CC(F)(F)C(F)(F)C(F)(F)C(F)(F)C(F)(F)C(F)(F)C(F)(F)C(F)(F)F (stereo not given) |  | inactive
9 | CCN(CC)c1ccc(C=O)c(O)c1 |  | inactive
10 | O=C(O)C(F)(F)C(F)(F)C(F)(F)OC(F)(C(F)(F)F)C(F)(F)F |  | inactive
11 | C[Si](Cl)(Cl)CCC(F)(F)C(F)(F)C(F)(F)C(F)(F)C(F)(F)C(F)(F)F |  | inactive
12 | CCOC(C=C(C)CCC=C(C)C)OCC |  | inactive
13 | O=C(Cl)C(F)(F)C(F)(F)C(F)(F)C(F)(F)C(F)(F)C(F)(F)C(F)(F)F |  | inactive
14 | C[C@]12CC[C@H]3C(=CCc4cc(O)ccc43)[C@@H]1CCC2=O |  | inactive
15 | CCN(CCO)S(=O)(=O)C(F)(F)C(F)(F)C(F)(F)C(F)(F)C(F)(F)C(F)(F)C(F)(F)C(F)(F)F | 18.8 µM (active) and 18.3 µM (active) | 
16 | CC1=CC2C3C=CC(C3)C2C1C (stereo not given) |  | inactive
17 | CO[Si](C)(CCC(F)(F)C(F)(F)C(F)(F)C(F)(F)C(F)(F)C(F)(F)F)OC |  | inactive
18 | C=CC(=O)OCC(F)(F)C(F)(F)C(F)(F)C(F)(F)C(F)(F)C(F)(F)C(F)(F)C(F)F |  | inactive
19 | NC(=O)C(F)(F)C(F)(F)C(F)(F)C(F)(F)C(F)(F)C(F)(F)C(F)(F)F |  | inactive
20 | OCC(F)(F)C(F)(F)C(F)(F)C(F)(F)C(F)(F)C(F)(F)CO |  | inactive

Row | Structure (SMILES) | AC50 | outcome
21 | OCC(O)CC(F)(F)C(F)(F)C(F)(F)C(F)(F)F (stereo not given) |  | inactive
22 | OCCCCC(F)(F)C(F)(F)C(F)(F)C(F)(F)F |  | inactive
23 | COC(F)(C(F)F)C(F)(F)F (stereo not given) |  | inactive
24 | O=C(F)C1(F)C(F)(F)C(F)(F)C(F)(F)C(F)(F)C1(F)F |  | inactive
25 | Cc1cnccn1 |  | inactive
26 | NC(=O)C(F)(F)C(F)(F)C(F)(F)C(F)(F)C(N)=O |  | inactive
27 | Nc1cc([N+](=O)[O-])cc(Cl)c1O |  | inactive
28 | Cc1cc(C)c(O)c(C(C)(C)C)c1 | 30.8 µM (active) | 
29 | Cc1cc(O)c(C(C)(C)C)cc1C(C)(C)C | 7.3 µM (active) | 
30 | NC(=O)C(F)(F)C(F)(F)C(F)(F)F |  | inactive
31 | FC(F)(F)C(F)(F)C(F)(F)C(F)(F)C(F)(F)C(F)(F)C(F)(F)CCI |  | inactive
32 | FC(F)(F)C(F)(F)C(F)(F)C(F)(F)C(F)(F)C(F)(F)CC[Si](Cl)(Cl)Cl |  | inactive
33 | NCC(F)(F)C(F)(F)C(F)(F)C(F)(F)C(F)(F)C(F)(F)C(F)(F)C(F)(F)F |  | inactive
34 | O=C(O)C(F)(F)OC(F)(F)C(F)(F)OC(F)(F)C(F)(F)OC(F)(F)F |  | inactive
35 | NC(=O)C(F)(F)C(F)(F)C(F)(F)C(F)F |  | inactive
36 | CCN=C1C=CC(=C(c2ccc(N(CC)CC)cc2)c2ccc(N(CC)CC)cc2)c2ccccc21 | 762 nM (active) and 1.25 µM (active) | 
37 | CCN(CC)c1ccc2c(c1)Oc1cc(N(CC)CC)ccc1C21OC(=O)c2ccccc21 |  | inactive
38 | O=C(O)CCC(F)(F)C(F)(F)C(F)(F)F |  | inactive
39 | O=S(=O)(Cl)C(F)(F)C(F)(F)C(F)(F)C(F)(F)C(F)(F)C(F)(F)C(F)(F)C(F)(F)F |  | inactive
40 | OCC(F)(F)C(F)(F)C(F)(F)CO |  | inactive
